{
  "source": "ChEMBL document CHEMBL3433997",
  "about": "“St. Jude Leishmania screening dataset” (2016)",
  "data": [
    {"target": "Solute carrier family 2, facilitated glucose transporter member 1 (Homo sapiens) (UniProt P11166)", "sequence (P11166 whole entry)": "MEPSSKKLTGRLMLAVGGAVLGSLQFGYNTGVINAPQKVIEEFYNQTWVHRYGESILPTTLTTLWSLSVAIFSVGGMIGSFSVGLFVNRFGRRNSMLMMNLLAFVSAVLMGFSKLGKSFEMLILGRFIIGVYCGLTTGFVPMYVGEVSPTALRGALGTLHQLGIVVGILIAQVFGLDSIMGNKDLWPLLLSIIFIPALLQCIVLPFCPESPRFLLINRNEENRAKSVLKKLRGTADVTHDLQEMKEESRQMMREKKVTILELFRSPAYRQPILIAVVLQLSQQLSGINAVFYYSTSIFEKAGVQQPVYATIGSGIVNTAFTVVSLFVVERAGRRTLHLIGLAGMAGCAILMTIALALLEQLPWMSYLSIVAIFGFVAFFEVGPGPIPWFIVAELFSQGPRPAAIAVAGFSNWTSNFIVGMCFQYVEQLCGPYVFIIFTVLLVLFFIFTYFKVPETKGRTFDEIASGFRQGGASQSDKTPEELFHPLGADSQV", "assay": "ST_JUDE_LEISH: Cytotoxicity at 2uM final concentration against transgenic Leishmania Mexicana promastigotes LmGLUT1 that are glucose transport deficient and complemented with the human glucose transporter GLUT1. Activity is measured by DNA content using SYBR green in vitro", "type": "functional", "units": {"inhibition": "%"}, "values": [
      {"smiles": "Cc1cccc2nc(-c3ccc(-c4ccc(NC(=O)C(C)CN(C)C)cc4)s3)[nH]c12", "note": "(stereo not given)", "inhibition": 4.89},
      {"smiles": "CCOc1cc(Br)c(C(C)NC(=O)c2ccccc2)cc1OCC", "note": "(stereo not given)", "inhibition": 1.08},
      {"smiles": "O=C(/C=C/c1ccc(Cl)c(Cl)c1)NCCCCCN1CCCC(CNS(=O)(=O)c2ccc(F)cc2)C1", "note": "(stereo not given)", "inhibition": -1.15},
      {"smiles": "Cc1cc(N)c2cc(NC(=O)c3ccc4ccccc4c3)ccc2n1", "inhibition": 3.68},
      {"smiles": "COc1ccccc1CNC(=O)C(=O)Nc1c(-c2ccccc2)[nH]c2ccccc12", "inhibition": -3.25},
      {"smiles": "CN(CCC(O)c1ccc(Cl)c(Cl)c1)CC1CC1C(=O)c1ccccc1", "note": "(stereo not given)", "inhibition": 4.57},
      {"smiles": "Fc1ccc2[nH]c(-c3ccc(-c4cccc(CN5CCN(c6ccncc6)CC5)c4)cc3)nc2c1", "inhibition": 2.37},
      {"smiles": "N#Cc1ccc(N(CCOC(=O)c2ccc(Br)s2)Cc2ccccc2C(F)(F)F)cc1C(F)(F)F", "inhibition": 1.7},
      {"smiles": "Cc1cc(CNC(=O)[C@H](CC2CCCCC2)Nc2ccc(C#N)c3ccccc23)c(C(F)(F)F)o1", "inhibition": 1.15},
      {"smiles": "CN1CCN(c2nsc3ccc(-c4ccc(NC(=O)Nc5cc(C(F)(F)F)ccc5F)cc4)cc23)CC1", "inhibition": 5.16},
      {"smiles": "O=C(Nc1cc(Cl)cc(Cl)c1)Nc1ccnc2ccccc12", "inhibition": 2.68},
      {"smiles": "CC(C)(C)OC(=O)C1CCCN(Cc2ccc(-c3cccc(-c4nc5ccccc5[nH]4)c3)cc2)C1", "note": "(stereo not given)", "inhibition": 3.21},
      {"smiles": "O=S(=O)(NCCN1CCCC1)c1cccc(-c2ccc(CNCc3ccsc3)cc2)c1", "inhibition": 2.71},
      {"smiles": "CCOCCCNc1sc(S(=O)(=O)c2ccccc2)nc1S(=O)(=O)c1ccc(C)cc1", "inhibition": 8.93},
      {"smiles": "CC(C)(C(=O)Nc1ccc(C2CCC(NCC3CC3)CC2)c(Cl)c1)c1cccc(OC(F)F)c1", "note": "(stereo not given)", "inhibition": 9.94},
      {"smiles": "Cc1cc(CN2C(=O)C(c3ccccc3)(c3ccccc3)N=C2N)c(C(F)(F)F)o1", "inhibition": 6.61},
      {"smiles": "Cc1nnc2c(NC(=O)NC3CCCC3)cc3ccc(-c4cccc(CN5CCN(C)CC5)c4)cc3n12", "inhibition": 6.21},
      {"smiles": "CC(=O)Nc1ccc(CN2CCC(NC(=O)c3ccc(-c4cccc(C(F)(F)F)c4)s3)CC2)cc1", "inhibition": 0.69},
      {"smiles": "O=C(CCc1c[nH]cn1)Nc1cccc(-c2ccc(-c3nc4ccccc4[nH]3)cc2)c1", "inhibition": 6.89},
      {"smiles": "COc1cc(NC(=O)c2c(-c3c(Cl)cccc3Cl)noc2C)c(OC)cc1Cl", "inhibition": 3},
      {"smiles": "O=C(NCCCCN1CCC(c2ccc3c(c2OC(=O)c2ccc(NC(=O)c4ccc(Cl)cc4)cc2)CCCC3)CC1)c1ccc(NC(=O)c2ccc(Cl)cc2)cc1", "inhibition": 3.25},
      {"smiles": "CN(c1ccc2c(c1)nc(Nc1cc(C(C)(C)C)on1)n2C)c1ccnc(Nc2ccc(CS(C)(=O)=O)cc2)n1", "inhibition": -1.02},
      {"smiles": "Cn1nccc1C(=O)NCCNCc1cccc(-c2csc(-c3nc4ccccc4[nH]3)c2)c1", "inhibition": 9.15},
      {"smiles": "O=C(NCC1CCN(CCN2CCC(c3cn(CCO)c4ccccc34)CC2)CC1)c1ccc(-c2ccc(C(F)(F)F)cc2)cc1", "inhibition": 4.27},
      {"smiles": "COc1ccc2[nH]ccc(=NN=Cc3cccc(Cl)c3)c2c1", "inhibition": 15.1},
      {"smiles": "N=C(NCCc1ccc(Cl)cc1)c1ccc(Cl)c(Cl)c1", "inhibition": 2},
      {"smiles": "Cc1cc(NC(=O)Nc2cccc(Cl)c2Cl)c2ccccc2n1", "inhibition": 6.15},
      {"smiles": "O=C(NCCc1ccc(O)cc1)n1c2ccccc2c2ccccc21", "inhibition": 2.7},
      {"smiles": "CC[C@H](C)CNC(=O)c1cncc(-c2ccc(CNCC3CNCCCO3)cc2)c1", "note": "(stereo not given in full)", "inhibition": -1.56},
      {"smiles": "C=C[C@H]1CN(CCCCCCC)CC[C@H]1CC(O)Cc1ccnc2cc(O)c(OC)cc12", "note": "(stereo not given in full)", "inhibition": -1.66},
      {"smiles": "CCc1ccc(NC(=O)c2cccc(CN3CCCN(CC4CCCCC4)CC3)c2)cc1", "inhibition": 1.02},
      {"smiles": "CCNc1cc(C(=O)N[C@@H](Cc2ccccc2Cl)[C@H](O)CNC2CCCCC2)cc(N2CCCCS2(=O)=O)c1", "inhibition": 0.03},
      {"smiles": "CN(C)C1CCN(Cc2ccc(N3CCN(Cc4cccc5[nH]ccc45)CC3)nc2)CC1", "inhibition": 2.41},
      {"smiles": "CCN(CC)CCN(Cc1ccc(-c2ccc(C(F)(F)F)cc2)cc1)C(=O)Cn1c(CCc2cccc(F)c2F)cc(=O)cc1-c1ccccc1", "inhibition": 1.88},
      {"smiles": "CC(C)C1c2ccc(O)cc2CC2C(=O)N(C3CCCCC3)C(=O)N21", "note": "(stereo not given)", "inhibition": -1.04},
      {"smiles": "Cc1cc(NCCC(=O)NCCc2ccccc2)nc(NCCc2ccc(F)cc2)n1", "inhibition": 2.76},
      {"smiles": "Fc1ccc2[nH]c(-c3ccc(-c4ccc(CNCCc5cccnc5)cc4)s3)nc2c1", "inhibition": 6.23},
      {"smiles": "CSc1cccc(NC(=O)c2cc3ccccc3oc2=O)c1", "inhibition": 0.58},
      {"smiles": "O=C(NCCCCN1CCC(c2ccc3c(c2OCC2CC2)CCCC3)CC1)c1ccc(NC(=O)c2ccc(Cl)cc2)cc1", "inhibition": 7.74},
      {"smiles": "CC1CN(c2cnn(Cc3ccc(NC(=O)Nc4ccc(F)cc4[N+](=O)[O-])cc3)c(=O)c2Cl)CC(C)N1", "note": "(stereo not given)", "inhibition": 2.34}
    ]}
  ]
}
